The values that follow come from PubChem BioAssay AID463173 (ICCB-Longwood Screening Facility, Harvard Medical School, 2010).

The whole screen tested about 52,000 compounds, of which about 4,300 (8.3%) were called active. Shown is part of a subset that was picked to be rich in actives. A number with no mark means an inactive call. Cut-off read from the data, not from the text of the source: active = survival mostly below about 52% (no sharp cut-off); inactive = mostly above about 56%.

The test deals with DeltatarO mutant. Nature of the test: growth inhibition of S. aureus wild type versus tarO mutant, primary screen, teichoic acid synthesis inhibitors, RN4220, OD600 (AID 463173). The conditions noted are these: OD600, 18 h, active compounds read low, screened at 18.75 µg/mL (by protocol).
In the case of `CC(=O)N1CCCC1c1nc2ccccc2n1Cc1cc(C)ccc1C` (stereo unspecified), the survival is 106%.

For `CCc1ccc(NC(=O)Cn2nc(C(F)(F)F)c3c2CCCC3)cc1`, the survival was 94%.

As to `COc1cccc(CNC(=O)Cn2c(C)c3cnn(-c4ccccc4)c(=O)c3c2C)c1`, the survival is 94%.

For the compound `CNS(=O)(=O)c1cn(CC(=O)Nc2ccc(C)c(N(C)C)c2)cc1S(=O)(=O)NC`, the survival is 83%.

For `Cc1ccc(CNC(=O)Cn2c3ncccc3c(=O)n2-c2ccccc2)cc1`, the survival is 81%.

As to `O=C(Cn1cnc2scc(-c3ccccc3)c2c1=O)NCc1ccco1`, the survival was 60%.

For the compound `CC1Cc2cc(S(=O)(=O)CCC(=O)NCc3ccccc3Cl)ccc2N1C(=O)C1CC1` (stereo unspecified), the survival was 89%.

Take `CC(C)(C)NC(=O)c1cnn(-c2ccccc2)c1C1CCN(C(=O)OC(C)(C)C)CC1`: the survival was 78%.

For `c1ccc(CNc2nc3c(-c4ccccc4)nnn3c3ccccc23)cc1`, the survival is 75%.

For `COc1ccccc1N1CCN(C(=O)c2ccc3c(c2)N(Cc2cc(C)ccc2C)C(=O)c2ccccc2S3(=O)=O)CC1`, the survival is 74%.

On to `COc1ccc(-c2cc(C(=O)Oc3ccc(Cl)cc3)c3ccccc3n2)cc1`, for which the survival is 49% (active).

As for `Cc1cccc(C(=O)OCc2cc(=O)n3nc(-c4cccs4)sc3n2)c1`, the survival is 101%.

Take `COc1ccc(Cl)cc1C(=O)Nc1ccc2oc(-c3ccc(C(C)(C)C)cc3)nc2c1`: the survival was 82%.

On to `COc1ccc(CCNC(=O)CSC2=Nc3ccccc3C3=NC(CCC(=O)NCc4ccccc4)C(=O)N23)cc1OC` (stereo unspecified), for which the survival is 107%.

Regarding `CCC(CC)C(=O)Nc1cccc(-c2nc3ccccc3s2)c1`, the survival was 53%.

Turning to `O=C(/C=C/c1ccccc1)Nc1cc(-c2nc3cc(Cl)ccc3o2)ccc1Cl`, the survival was 46% (active).

Consider `Cc1nn(C(=O)c2ccc(Br)cc2)c(C)c1Sc1ccccc1`, for which the survival is 2% (active).

Consider `O=C1COc2ccccc2N1Cc1ccc(OC(F)(F)F)cc1`, for which the survival was 86%.

`CCc1ccc(OCc2nc(-c3ccc(OC)c(OC)c3)no2)c(Br)c1`: the survival was 33% (active).

As for `O=S(=O)(Nc1cccc(-c2ccc(N3CCCCC3)nn2)c1)c1cccc(F)c1`, the survival was 91%.

As to `CCCS(=O)(=O)c1c(S(=O)(=O)CCC)c2cc(C(C)(C)C)ccn2c1C(=O)c1ccccc1`, the survival is 118%.

As to `COc1ccc(NC(=O)CSc2nc(-c3ccco3)cc(C(F)(F)F)n2)c(OC)c1`, the survival is 56%.

As for `O=C(c1ccc(Cl)cc1)N(Cc1ccco1)Cc1ccco1`, the survival is 97%.

As for `Cc1ccc(-n2nnnc2CNC(=O)C(C)C)cc1C`, the survival is 105%.

On to `CCOc1ccc2cc(-c3nnc(Nc4ccc(C)cc4)s3)c(=O)oc2c1`, for which the survival was 80%.

With `COc1ccc(NC(=O)c2cc(S(=O)(=O)N3CCOCC3)cn2C)cc1Cl`, the survival is 108%.

On to `Cc1cccc(NC(=O)CSc2ncc3c(n2)-c2ccccc2N(Cc2ccc(F)cc2)S3(=O)=O)c1C`, for which the survival is 68%.

As for `Cc1nc2nc(SCC(=O)NCc3ccccc3)nn2c(C)c1Cc1ccccc1Cl`, the survival was 147%.

For `COc1ccccc1NC(=O)CCn1cnc2ccccc2c1=O`, the survival was 92%.

Regarding `COc1ccc(S(=O)(=O)N2CCN(c3ccccc3F)CC2)cc1-c1noc(C)n1`, the survival is 59%.

As for `CCCc1nn2c(=O)cc(COC(=O)c3cccc(NC(=O)CCc4ccccc4)c3)nc2s1`, the survival was 131%.

Consider `COc1cc(Cl)c(NC(=O)CN(C)S(=O)(=O)c2ccc3c(c2)CCCC(=O)N3)c(OC)c1`, for which the survival was 83%.

As to `N#CSc1ccc(NCCO)cc1C(F)(F)F`, the survival was 95%.

Regarding `Cc1cn2c(=O)c(S(=O)(=O)NCc3ccccc3Cl)c(C)nc2s1`, the survival is 66%.

In the case of `O=C(Nc1ccc2nc(SCC(=O)N3CCOCC3)sc2c1)c1cccc(Br)c1`, the survival is 29% (active).

For `CC(=O)Nc1nonc1-c1nnc(SCC(=O)Nc2ccc(F)cc2F)n1-c1ccccc1`, the survival was 13% (active).

As for `CCc1nnc(NC(=O)c2cc(=O)c3cc(C)c(C)cc3o2)s1`, the survival was 36% (active).

As for `CCC(=O)N1CCc2cc(Br)cc(S(=O)(=O)NCCc3cccc(C)c3)c21`, the survival is 102%.

Regarding `O=C(CC1(O)C(=O)N(Cc2ccccc2)c2ccc(Br)cc21)c1ccccc1` (stereo unspecified), the survival is 99%.

Take `Fc1ccccc1Oc1ncnc2c1oc1ccccc12`: the survival is 37% (active).

Turning to `CCOC(=O)c1noc2ncn(CC(=O)Nc3ccc(F)cc3Cl)c(=O)c12`, the survival was -5% (active).

Consider `Cc1ccccc1NC(=O)c1cc2c(-c3ccccc3)nn(-c3ccccc3)c2s1`, for which the survival was 57%.

Turning to `COc1ccc(N(C)S(=O)(=O)c2ccc3c(c2)n(C)c(=O)c(=O)n3C)cc1`, the survival was 86%.

On to `Cc1ccc(-c2cn(-c3cccc(Cl)c3)c(S(=O)(=O)CC(=O)Nc3ccccc3F)n2)cc1`, for which the survival is 61%.

In the case of `COc1ccc(-c2nc3n(n2)C(c2ccc(OC)cc2)C(C(=O)Nc2cccnc2)=C(C)N3)cc1` (stereo unspecified), the survival is 89%.

On to `COc1ccc(OC)c(-c2noc(N3CCN(c4ccc(Cl)cc4)CC3)n2)c1`, for which the survival is 88%.

With `COc1ccc(CN(Cc2ccco2)c2cnc(S(C)(=O)=O)nc2C(=O)Nc2ccc(C)c(Cl)c2)cc1`, the survival is 47%.

On to `Cn1c(-c2ccccc2)cnc1NCc1ccccc1O`, for which the survival is 46% (active).

As to `CCOC(=O)c1ccc(-n2c(-c3ccc(C)cc3)c(C)n3c4c(=O)n(C)c(=O)n(C)c4nc23)cc1`, the survival is 75%.

Take `Cc1c(C(=O)N2CCC(c3nc4ccccc4s3)CC2)oc2cc(Br)ccc12`: the survival was 107%.

Regarding `CC(=O)Nc1ccc(NC(=O)c2c(C)nn(-c3ccccc3)c2-n2cccc2)cc1`, the survival is 84%.

Take `O=C(NC1CCCCCC1)C1CCN(C(=O)N2CCOc3ccccc32)CC1`: the survival was 76%.

In the case of `COc1ccc(-n2ccnc(NCc3ccc(Cl)cc3)c2=O)cc1`, the survival was 8% (active).

For the compound `CC1CCc2nc3ncn(Cc4ccccc4C#N)c(=O)c3cc2C1` (stereo unspecified), the survival was 81%.

Turning to `COc1cccc(CNC(=O)CN(C)S(=O)(=O)c2ccc3[nH]c4c(c3c2)CCCC4)c1`, the survival was 75%.

With `Cc1oc(-c2ccccc2F)nc1CS(=O)(=O)CC(=O)N1CCN(c2cccc(C(F)(F)F)c2)CC1`, the survival was 78%.

For the compound `Cc1ccc2cccc(NC(=O)c3ccc(OC(C)C)cc3)c2n1`, the survival is 95%.

As for `COc1ccc(NC(=O)c2c(NCc3ccc(C)o3)sc3c2CCC(C)C3)c(OC)c1` (stereo unspecified), the survival was 82%.

For the compound `CCOCCCNC(=O)c1ccc(NC(=O)N2CCCCc3ccccc32)cc1`, the survival was 89%.

For `CCC(C)NC(=O)C1CCN(S(=O)(=O)c2ccc3c(c2)CCCN3C(C)=O)CC1` (stereo unspecified), the survival is 67%.

With `CS(=O)(=O)c1oc(-c2ccc(F)cc2)nc1S(=O)(=O)c1ccc(Cl)cc1`, the survival was -5% (active).

Regarding `Cc1ccc2onc(CNC(=O)N3CCN(c4cccc(C)c4C)CC3)c2c1`, the survival was 48%.

For the compound `COc1ccc(Cl)cc1-n1nnc(-c2nsc(NC(=O)c3ccccc3Cl)n2)c1C`, the survival was 23% (active).

`CC(CNC(=O)c1csc2c1CCCCC2)c1ccccc1` (stereo unspecified): the survival was -1% (active).

Consider `COC(=O)c1cc2sc(Cl)cc2n1Cc1nc(-c2ccc(OC)cc2)oc1C`, for which the survival was 72%.

For the compound `Cc1ccc(NC(=O)Cc2ccc(NC(=O)N3CCCCc4ccccc43)cc2)cc1Cl`, the survival is 93%.

In the case of `O=C(Nc1cccc(C(F)(F)F)c1)c1ccc(F)c(S(=O)(=O)N2CCc3ccccc3C2)c1`, the survival was 91%.

For the compound `CC(SC(=S)N1CCCCCC1)C(=O)O` (stereo unspecified), the survival is 90%.

Consider `Cc1ccc(S(=O)(=O)N2CCNCC2)cc1`, for which the survival is 87%.

For the compound `COc1ccc(OC)c(NC(=O)c2ccc(-c3nc(COc4ccccc4)c(C)o3)cc2)c1`, the survival is 62%.

With `O=C(Cn1ncc2c([nH]c3ccccc32)c1=O)NCc1cccc(Cl)c1`, the survival is 20% (active).

Take `Cc1c[n+](CC(=O)c2ccccc2)c(C)cn1`: the survival was 101%.

Regarding `Cc1cc(OCC(O)CN2CCN(c3cccc(Cl)c3)CC2)ccc1Cl` (stereo unspecified), the survival was -1% (active).

For `Cc1ccn2c(Nc3c(C)cccc3C)c(-c3ccsc3)nc2c1`, the survival is 35% (active).

On to `N#C/C(=C/c1cccs1)C(N)=S`, for which the survival is 99%.

On to `Cc1ccc(C(=O)Nc2cc(-c3nc4ncccc4o3)ccc2C)c(C)c1`, for which the survival was 98%.

In the case of `C=CCc1ccccc1OCC(O)CN1CCN(c2ccccc2)CC1` (stereo unspecified), the survival is 83%.

Consider `O=C(NCc1ccccc1)C1CCCN(c2ncccn2)C1` (stereo unspecified), for which the survival is 88%.

`CCN(CC)c1ccc(NC(=O)C(NS(=O)(=O)c2cccs2)C(C)C)c(C)c1` (stereo unspecified): the survival is 141%.

Take `Cc1cc(C)n(-c2nc3cc(Cl)ccc3nc2Nc2ccc(C)c(F)c2)n1`: the survival is 91%.

For `Cc1cccc(NC2=CC(c3cccc(Br)c3)N(c3cccc(C)c3)C2=O)c1` (stereo unspecified), the survival was 137%.

Consider `CCOC(=O)c1c(NC(=O)c2cc(=O)c3ccc(C)cc3o2)sc(C)c1C`, for which the survival is 100%.

Regarding `Brc1cccc(-c2nnn3c2nc(NC2CCCCC2)c2ccccc23)c1`, the survival is 64%.

`COc1ccc(NC(=O)c2cc(-c3ccc(F)cc3)no2)cc1OC`: the survival is 71%.

For the compound `CC(NC(=O)Nc1ccccc1C(F)(F)F)c1c(-n2cccc2)sc2c1CCCC2` (stereo unspecified), the survival was 104%.

As to `CCOC(=O)C1CCCN(C(=O)c2ccc3c(c2)sc2nc(-c4cccc(OC)c4)cn23)C1` (stereo unspecified), the survival was 77%.
